Consider 45 molecules from PubChem BioAssay AID652115 (Broad Institute, 2013).

Each structure is given as a SMILES string. Out of some 330,000 compounds screened, about 3,800 (1.2%) were called active. Rule as the data show it: active = inhibition above about 15%; inconclusive = no clear call, values can overlap the other calls; inactive = below that. The sample as a whole holds a higher share of actives than the screen did.

For this assay, the target named is NAD-dependent protein deacylase sirtuin-5, mitochondrial (Homo sapiens) (UniProt Q9NXA8). In words: SIRT5 desuccinylase inhibitors, primary screen, biochemical, fluorescence imaging, single point, set 5 (AID 652115). The following applies: Purified SirT5, succinyl-peptide AMC, trypsin-coupled fluorescence; at 15 µM; active compounds read high.
NAD-dependent protein deacylase sirtuin-5, mitochondrial (Homo sapiens), sequence (Q9NXA8 whole entry, looked up): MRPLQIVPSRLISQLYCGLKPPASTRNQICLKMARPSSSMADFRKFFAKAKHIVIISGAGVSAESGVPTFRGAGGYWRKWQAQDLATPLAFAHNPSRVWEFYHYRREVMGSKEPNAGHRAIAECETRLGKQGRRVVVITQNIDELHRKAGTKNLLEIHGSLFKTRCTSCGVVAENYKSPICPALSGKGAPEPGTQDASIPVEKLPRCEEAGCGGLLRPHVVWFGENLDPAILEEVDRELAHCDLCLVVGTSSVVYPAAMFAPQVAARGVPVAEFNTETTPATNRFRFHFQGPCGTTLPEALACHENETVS
A word on the inhibition: it is the relative decrease from the control value, in per cent. As for `C[C@H](CO)N1C[C@H](C)[C@@H](CN(C)S(=O)(=O)c2cccc(F)c2)Oc2cc(C#CCN(C)C)ccc2S1(=O)=O`, the inhibition is 0.005% (inactive). With `Cc1ccc(S(=O)(=O)N[C@@H]2CC[C@@H](CC(=O)O)O[C@@H]2CO)cc1`, the inhibition is 1% (inactive). For `C[C@H]1CN([C@@H](C)CO)C(=O)c2cccc(NS(=O)(=O)c3cccs3)c2O[C@H]1CN(C)Cc1ccc(C(=O)Nc2ccccc2N)cc1` the value was 5.63% (inactive). To `COCCCNC(=S)N(Cc1ccccc1)Cc1ccc(F)cc1` belongs 15.1% (active); to `COc1ccc(NC(=O)Nc2ccc3c(c2)CC(=O)N([C@@H](C)CO)C[C@H](C)[C@@H](CN(C)Cc2ccc4c(c2)OCO4)O3)cc1`, 3.53% (inactive). `CN1CCN(C(=O)C[C@H]2CC[C@@H](NC(=O)c3ccc4c(c3)OCO4)[C@H](CO)O2)CC1`: the inhibition is 1.96% (inactive). As to `C[C@@H]1CN([C@@H](C)CO)C(=O)c2cc(NC(=O)Cc3ccccc3)ccc2O[C@H]1CN(C)Cc1ccc(Cl)c(Cl)c1`, the inhibition was 14.1% (inactive). As to `C[C@@H]1CN([C@@H](C)CO)C(=O)c2cccc(NC(=O)c3cnccn3)c2O[C@H]1CN(C)Cc1ccc(C(=O)O)cc1`, the inhibition was -1.49% (inactive).

For the molecule `CN(C)C(=O)c1ccc(-c2ccc(C3[C@@H]4CN(C(=O)Nc5ccccc5)C[C@H]3N4)cc2)cc1` (stereo not given in full), the inhibition is -1.69% (inactive).

Turning to `COc1ccc(S(=O)(=O)Nc2ccc3c(c2)C(=O)N([C@@H](C)CO)C[C@H](C)[C@H](CN(C)Cc2ccc(C(F)(F)F)cc2)OCCCC[C@@H](C)O3)cc1`, the inhibition is 9.2% (inactive). Turning to `O=C(C[C@H]1CC[C@H]2[C@@H](COC[C@@H](O)CN2Cc2ccccc2)O1)N[C@@H]1CCN(Cc2ccccc2)C1`, the inhibition is -3.08% (inactive). To `O=C([C@@H]1[C@@H](CO)[C@@H]2Cn3c(ccc(-c4ccccc4)c3=O)[C@H]1N2CCC(F)(F)F)N1CCCCC1` belongs -29.7% (inactive). To `C[C@H](CO)N1C[C@H](C)[C@@H](CN(C)C(=O)Cc2ccncc2)Oc2ncc(C#CCN(C)C)cc2C1=O` belongs 6.32% (inactive); to `Cc1ccc(NC(=O)C2CC(=O)N(c3ccc4c(c3)OCCO4)C2)cc1S(=O)(=O)N1CCCCCC1` (stereo not given), 15.7% (active); to `C[C@@H]1CCCCO[C@H](CN(C)S(=O)(=O)c2ccc(F)cc2)[C@H](C)CN([C@@H](C)CO)C(=O)c2cc(NS(=O)(=O)c3ccccc3)ccc2O1`, 4.58% (inactive). To `Cc1ccc(NC(=O)c2csc3c2CCCC3)cc1` belongs -2.6% (inactive); to `CO[C@H]1CN(C)C(=O)c2cc(NC(=O)Nc3ccccc3F)ccc2OC[C@H](C)N(C)C[C@H]1C`, -12% (inactive); to `COc1ccc(S(=O)(=O)N(C)C[C@H]2OCCCC[C@H](C)Oc3ccc(NS(=O)(=O)c4ccc(F)cc4)cc3C(=O)N([C@@H](C)CO)C[C@@H]2C)cc1`, 20.4% (active).

Turning to `O=S(=O)(c1ccccc1)N1C[C@@H]2[C@H](c3ccccc31)[C@H](CO)N2Cc1ccccn1`, the inhibition was 1.34% (inactive). Consider `O=C(COC(=O)c1ccccc1)c1ccc2c(c1)OCCO2`, for which the inhibition was 0.878% (inactive). To `Cc1occc1C(=O)NNC(=S)NCC(C)C` belongs 19.4% (active); to `COc1cccc(S(=O)(=O)N(C)C[C@@H]2Oc3cc(C#CCN(C)C)ccc3S(=O)(=O)N([C@@H](C)CO)C[C@@H]2C)c1`, -0.424% (inactive). For `COc1ccccc1NC(=O)N1CCCCN2[C@H](CO)[C@H](c3ccc(C#CC4CC4)cc3)[C@@H]2C1` the value was 0.625% (inactive); for `COc1ccc(NC(=O)Nc2ccc3c(c2)C(=O)N([C@H](C)CO)C[C@@H](C)[C@H](CN(C)CC2CCCCC2)OCCCC[C@@H](C)O3)cc1`, -2.57% (inactive). For `Cc1noc(C)c1S(=O)(=O)N(C)C[C@@H]1Oc2ccc(NC(=O)C3CC3)cc2CC(=O)N([C@@H](C)CO)C[C@@H]1C` the value was 1.59% (inactive).

`O=C(C[C@H]1CC[C@@H]2[C@H](COC[C@H](O)CN2S(=O)(=O)c2ccccc2)O1)N1CCOCC1`: the inhibition is -0.872% (inactive). For `Cn1cnc(CCNC(=O)C[C@@H]2CC[C@H]3[C@@H](COC[C@@H](O)CN3C(=O)Nc3ccc(Cl)cc3)O2)c1` the value was -1.27% (inactive); for `O=[N+]([O-])c1ccc(N2CCOCC2)cc1`, -2.77% (inactive).

Take `COc1ccc(S(=O)(=O)Nc2ccc3c(c2)C(=O)N([C@H](C)CO)C[C@@H](C)[C@H](CN(C)S(=O)(=O)c2ccc(Cl)cc2)OCCCC[C@@H](C)O3)cc1`: the inhibition was 13.8% (inactive). For `Cc1cccc(C(=O)NCc2nnc(SC(C)C(=O)Nc3nnc(C)s3)n2C)c1` (stereo not given) the value was 21.7% (active); for `COc1ccc2c3c(n(C)c2c1)[C@@H](CO)N(C(=O)Nc1cccc(F)c1)CC31CCN(Cc2nccs2)CC1`, 35.6% (active). To `C=CCN1C(=O)C(O)(CC(=O)c2ccccn2)c2ccccc21` (stereo not given) belongs 26.6% (active); to `C[C@@H]1CCCCO[C@H](CN(C)Cc2ccc(Cl)c(Cl)c2)[C@H](C)CN([C@@H](C)CO)C(=O)c2cc(NC(=O)CCC(F)(F)F)ccc2O1`, 11% (inactive).

Turning to `COc1cccc(C(=O)Nc2ccc3c(c2)C(=O)N(C)[C@@H]2CC[C@H](CC(=O)NCCCN4CCOCC4)O[C@H]2CO3)c1`, the inhibition is 1.19% (inactive). Regarding `Cc1nn(CC(=O)Nc2ccc(F)cc2)c(=O)c2ccccc12`, the inhibition is -1.48% (inactive).

As for `CC(=O)N[C@@H]1CC[C@@H](CCNC(=O)C2CC2)O[C@H]1CO`, the inhibition was -0.463% (inactive). To `COc1ccc2c3c(n(C)c2c1)[C@@H](CO)N(C(=O)CN1CCOCC1)CC31CCN(C(=O)C2CC2)CC1` belongs -4.96% (inactive); to `C[C@@H]1CN([C@H](C)CO)S(=O)(=O)c2ccc(C#CCN(C)C)cc2O[C@H]1CN(C)C(=O)CC1CC1`, 2.43% (inactive); to `Cc1ccc(C(=O)OCC(=O)N2CCCCCC2)cc1S(=O)(=O)N1CCOCC1`, 1.4% (inactive). Take `COc1ccc(NC(=O)Nc2cccc3c2O[C@H](CN(C)S(=O)(=O)c2cccs2)[C@H](C)CN([C@@H](C)CO)C3=O)cc1`: the inhibition is 1.18% (inactive).

Take `CCOC1=C2[C@@H](CN(S(=O)(=O)c3ccc(C)cc3)[C@H]2c2ccccc2F)[C@H]2C(=O)N(Cc3ccccc3)C(=O)[C@H]2C1`: the inhibition is 10.7% (inactive). For `Cn1cnc(S(=O)(=O)N2C[C@H](O)COC[C@@H]3O[C@H](CC(=O)NC4Cc5ccccc5C4)CC[C@H]32)c1` the value was 1.91% (inactive); for `O=C(Nc1ccc(F)cc1)N[C@H]1CC[C@H](CCn2cc(-c3ccc(F)cc3)nn2)O[C@@H]1CO`, 3.97% (inactive). To `CNC(=O)c1ccc2nc(NC(C)=O)sc2c1` belongs 17.4% (active); to `COc1ccc2c3c([nH]c2c1)[C@H](CO)N(C(=O)c1ccncc1)CC31CCN(C(=O)c2ccncc2)CC1`, 12.6% (inactive).
